# ClpP mod: qHTS Assay for Activators of ClpP; ATP-dependent Clp protease proteolytic subunit (Bacillus subtilis (strain 168)), P80244; purified B. subtilis ClpP, FRET peptide cleavage, 20 min; Potency, µM (highest dose often 57.5 µM), without a hit: at the highest dose activity change, negative = active; 340,000 tested, 1.9% active; active = well fitted falling curve with a large enough effect; inconclusive = small, poorly fitted or top-dose-only effect; inactive = no such curve, though single readings can be large or run the other way; note: potency is the fitted concentration of half-maximal effect; the source files actives as falling curves though it sought activators and does not explain the sign; nearly all actives have a fitted effect of over 65% in size
# Target sequence (P80244 whole entry, looked up): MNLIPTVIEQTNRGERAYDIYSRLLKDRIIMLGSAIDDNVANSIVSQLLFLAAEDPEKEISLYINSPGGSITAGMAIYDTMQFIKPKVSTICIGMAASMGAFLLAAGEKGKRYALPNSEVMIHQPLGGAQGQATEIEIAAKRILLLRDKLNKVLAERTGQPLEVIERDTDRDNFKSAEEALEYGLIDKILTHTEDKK
#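 Buffer: 100 mM Tris/HCl pH8, 100 mM KCl, 0.05% low protease BSA, 2.5% glycerol, 0.01% Tween-20. ClpP 10 microg/mL final; 20 min RT; delta FRET normalized to ADEP and DMSO controls.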
# uPA surface inh: inhibitors of cell surface uPA generation; cell surface uPA generation assay, qHTS; Potency, µM (series often up to 38.3 µM), for the others: at the highest dose activity change, negative = inhibition, hits mostly inhibitors; 330,000 tested, 0.31% active; AID 540303; active = well fitted inhibition curve with a large enough effect; inconclusive = small, poorly fitted or top-dose-only effect; inactive = no such curve, though single readings can be large or run the other way; tested in mouse RAW 264.7 cells; note: potency is the fitted concentration of half-maximal effect; % is set by controls: 0 for no effect and ±100 for the full control effect; nearly all actives have a fitted effect of over 55% in size
# Sfp inh: Sfp phosphopantetheinyl transferase inhibition; Biochemical Sfp PPTase activity, qHTS; Potency, µM, for inactives: largest response in the series, negative = inhibition, actives largely listed as inhibitors; 310,000 tested, 3.5% active; AID 1490;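 note: the enzyme is Sfp with the accession as filed and its product quenches rhodamine fluorescence; potency is the fitted concentration of half-maximal effect; 0% = enzyme reaction without inhibitor and -100% = no enzyme wells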
#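 Step 1, compound plus 15 nM Sfp-PPTase, 15 min, room temperature. Step 2, add rhodamine-CoA (5 uM) and BHQ-2-YbbR (12.5 uM). Step 3, read 525/598 nm fluorescence at 0 and 30 min.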
# TCR act: activators of T cell receptors; primary human leukocytes, anti-CD3, IL-2 HTRF, 48 h; Potency, µM (doses to about 9.22 µM), inactives show at the top dose activation of IL-2 secretion, most hits filed as activators; 330,000 tested, under 10 active; AID 504894; note: % of control where 0% means no effect
#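 TCR engagement came from a-CD3 beads alone, with compounds added to primary human leukocytes for 48 hr. Secreted IL-2 bridged europium cryptate- and d2-labelled anti-IL-2 antibodies, giving FRET emission at 665nm after 320nm excitation.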
# Starred values were filed as active, the others as inactive; ? = inconclusive; · = not tested or not shown; [ ] = another dose, or the depositor's remark. The list is not random: actives were taken first. Their share in the collection is about 4.2%. Unless noted, calls come from the whole dose curve; as a rule, active = well fitted curve in the direction sought with a large enough effect; inconclusive = small, poorly fitted or top-dose-only effect, or another doubt; inactive = no such curve, though single readings can be large; an effect the other way counts as inactive or inconclusive.
SMILES,ClpP mod,uPA surface inh,Sfp inh,TCR act
CCOc1ccc(NC(=O)c2ccc(NC(=O)N3CCSc4ncccc43)cc2)cc1,-9%,·,·,·
CCc1ccc(C2=CC(c3cccc(C)c3)n3c(nc4ccccc43)N2)cc1 (configuration not stated),-2%,·,·,·
C=CCN(c1ccccc1)S(=O)(=O)c1cccc(C(=O)NCC2CCCO2)c1 (configuration not stated),28µM*,5%,30%,4%
NNc1nccc(Nc2ccccc2C(=O)O)n1,-11%,8%,50µM*,-1%[46.1 µM]
COc1ccccc1CNS(=O)(=O)c1c(C)nc2sc(C)cn2c1=O,32µM*,·,·,·
O=C(c1nnsc1S(=O)c1ccc(Cl)cc1)N1CCOCC1 (configuration not stated),·,-15%,56µM*,6%
COc1ccc(Cn2nnnc2C(c2cc3cc(C)ccc3[nH]c2=O)N2CCN(C)CC2)cc1 (configuration not stated),-1%,·,1%,-6%
COc1ccc(OC)c(C(=O)CSc2nc3cccnc3n2C)c1,-3%,4%,79µM*,1%
CCOC(=O)N1CCN(CCC(=O)c2ccc(Cl)cc2)CC1,-3%,-4%,50µM*,-2%
CCOc1ccc2c(c1)C(C)=CC(C)(C)N2S(=O)(=O)c1ccc(F)cc1,1%,8.9µM*,1%,-1%
O=C(NC(=S)Nc1cc(S(=O)(=O)N2CCOCC2)ccc1O)c1ccco1,·,-2%,45µM*,-3%
CCN(C(=O)CSc1nc(-c2ccccc2)c(-c2ccccc2)[nH]1)C1CCS(=O)(=O)C1 (configuration not stated),25µM*,-4%,-1%,4%
Cc1ccc(S(=O)(=O)N2CCCCC2CCNC(=O)C(=O)NCc2ccncc2)cc1 (configuration not stated),-1%,-3%,·,7%
CCOC(=O)NC1c2ccccc2Oc2ccccc21,·,-2%,5%,4%
Cc1ccc2nccnc2c1,-13%,·,·,·
CN(Cc1ccco1)c1cc(-c2ccoc2)ncn1,·,·,32µM*,·
CCC(=O)NC1Cc2ccccc2C(c2ccccc2)C1 (configuration not stated),·,·,-6%,·
COc1cc2c(NC3CCN(C)CC3)nc(N3CCCN(C)CC3)nc2cc1OCCN(C)C,4%,·,·,·
O=C(Cn1c(-c2cccs2)cc2cc(F)ccc21)NCCCN1CCN(c2ccccc2F)CC1,32µM*,·,·,·
Cc1ccc(OCCNC(=O)Cc2ccc(S(=O)(=O)N3CCOCC3)s2)cc1,1%,1%,14%,-6%
COc1ccc(N2CCN(C(c3ccccc3)c3nnnn3C(C)(C)C)CC2)cc1 (configuration not stated),-7%,·,·,·
COc1ccc(-n2cnc3c(sc4nccc(N(C)C)c43)c2=O)cc1,14µM*,5%,-15%,3%
c1ccc(Nc2c(-c3ccco3)nc3ccccn23)cc1,25µM*,0%,-6%,-11%[46.1 µM]
CCn1cc(C(=O)O)c(=O)c2cc(S(=O)(=O)N3CCCCCC3)ccc21,-4%,-5%,7%,1%
O=C(NCc1ccccc1)N1CCn2c(nc3ccccc32)C1,32µM*,-3%,12%,3%[46.1 µM]
SMILES,ClpP mod,uPA surface inh,Sfp inh,TCR act
CCCc1cc(=O)n2[nH]c(-c3ccc(Cl)cc3)cc2n1,-5%,-11%,8%,·
Cc1sc(-c2cc3ccccc3oc2=O)nc1-c1ccc(Cl)cc1,32µM*,·,·,·
CC(C)(C)C1CCc2c(sc(NC(=O)c3ccco3)c2C(=O)Nc2ccccc2Cl)C1 (configuration not stated),-4%,·,·,·
Cc1cc(C(=O)NNc2ccc(F)cc2)no1,-2%,-6%,4%,4%
O=S1(=O)N[C@@H](CC2CCCCC2)COc2cc(Br)ccc21,-4%,1.6µM*,·,1%[46.1 µM]
CC(C)(C)c1ccc(S(=O)(=O)NCc2nc3cccnc3n2Cc2ccccc2Cl)cc1,-4%,·,·,·
CC1(C)CC(=O)C(C(C2=C(O)CC(C)(C)CC2=O)c2ccc([N+](=O)[O-])cc2)C(=O)C1 (configuration not stated),1%,0%,18µM*,-3%[46.1 µM]
CCOC(=O)CSC1=C(C#N)C(=O)NC(c2ccc(OC)c(OC)c2)S1 (configuration not stated),-2%,-5%,40µM*,2%
CCCc1c(C)[nH]c2ccc(C(=O)O)cc2c1=S,-29%,2%,25µM*,-7%
CN1CC=C2C(C#N)=C(N)C(C#N)(C#N)C(CCc3ccccc3)C2C1 (configuration not stated),28µM*,-4%,8%,-6%
CC1CCCCN1C(=O)CN1C(=O)NC2(CCCCC2C)C1=O (configuration not stated),2%,1%,·,-10%
O=C(Nc1ccccc1)N(CCCN1CCOCC1)Cc1cc2cc3c(cc2[nH]c1=O)OCCO3,32µM*,-3%,7%,-6%[46.1 µM]
OCc1cn(-c2ccccc2)nc1-c1ccc(-c2nn(-c3ccccc3)cc2CO)cc1,28µM*,8%,7%,4%
COC(=O)c1ccc2c(=O)n(CCCCCC(=O)NCc3ccccn3)c(=O)[nH]c2c1,32µM*,1%,-15%,-2%
CC1Cc2cc(/C(O)=C3/C(=O)C(=O)N(Cc4ccco4)C3c3cccs3)ccc2O1 (configuration not stated),-1%,2%,28µM*,0%
CCOc1ccc(NC(=O)C2CCC(CNS(=O)(=O)c3ccc(Br)s3)CC2)cc1 (configuration not stated),5%,·,·,·
CNc1ccc(/C=C2\C=Cc3ccccc32)cc1Cl,-3%,·,·,·
O=C(O)c1ccc(N(c2ccccc2)c2ccccc2)cc1,16µM*,-4%,14%,-5%[46.1 µM]
Cc1ccc(Nc2nc3ccccc3[nH]2)nc1,35µM*,2%,-17%,-2%[46.1 µM]
COCCNc1ncnc2ccc(-c3ccc(C(=O)N(C)C)cc3)cc12,·,·,31%,·
Cc1ccc2c(c1)c1c(c(=O)n(-c3ccccc3C)c(=O)n1Cc1cccc(F)c1)n2C,4%,·,·,·
COc1ccc(CNc2ccc3c(c2)ncn3C)cc1OC,·,-13%,8%,3%
O=S(=O)(O)c1cc(I)c(O)c2ncccc12,·,·,2.5µM*,·
COc1ccc(NC(=O)CSc2nc3ncccc3[nH]2)cc1OC,1%,-4%,2%,0%
Cc1c2cnn(-c3ccccc3)c(=O)c2c(C)n1CCCC(=O)Nc1cccc(F)c1,2%,·,·,·
SMILES,ClpP mod,uPA surface inh,Sfp inh,TCR act
CCOC(=O)c1cnc2c(C)cc(C)cc2c1NCCCN1CCOCC1,-18%,?,13%,-6%
O=C(COc1ccc(Cl)cc1Cl)Nc1ccc(C(=O)OC2CCCCC2)cc1,-2%,·,·,·
Cc1c(C)n(CC(O)CN2CCOCC2)c2ccccc12 (configuration not stated),-16%,0%,-13%,1%
CCC(C)c1ccccc1NC(=O)COC(=O)c1ccc2c(c1)S(=O)(=O)c1ccccc1C2=O (configuration not stated),22µM*,8%,13%,4%[46.1 µM]
Cc1ccc(-c2cccc(NC(=O)C3C4C=CC(C4)C3C(=O)O)c2)o1 (configuration not stated),-25%,10%,35µM*,5%
Cn1c(SCC(=O)c2ccc3c(c2)OCCO3)nnc1C1CC1,2%,-2%,71µM*,11%[46.1 µM]
CCOC(=O)Cn1c(C)nc2c(C(=O)OCC)sc(C)c2c1=O,32µM*,-10%,-5%,9%
Cc1ccc2c(c1)c(=O)c(S(=O)(=O)c1ccc(C)c(C)c1)cn2CC(=O)Nc1ccccc1,-10%,·,·,·
COc1cc(-c2onc3ccc(Br)cc23)cc(OC)c1OC,·,-13%,50µM*,4%

# Compound activity (PubChem)
